Laboratory results as given in PubChem BioAssay AID504834 (National Center for Advancing Translational Sciences (NCATS), 2011).
The campaign covered roughly 320,000 compounds. About 22,000 (6.9%) were called active. Entries that show only a call come without a potency. Another 27% or so got no clear call; they are omitted. The call rests on the fitted dose curve; in most records, active means well fitted inhibition curve with a large enough effect; inconclusive means small, poorly fitted or top-dose-only effect, or another doubt; inactive means no such curve, though single readings can be large or run the other way. Only a selection was taken, and actives are over-represented in it overall.

Assay: Primary qHTS for delayed death inhibitors of the malarial parasite plastid, 96 hour incubation
Conditions: P. falciparum luciferase reporter growth; series mostly up to 28.7 µM
Summary of the method: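 96 h incubation, 37 C, 5% CO2, of luciferase-reporter P. falciparum-infected RBCs (2% hematocrit, 0.05% parasitemia final) with test compounds; endpoint luminescence.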
Potency means the concentration at half of the fitted maximal effect.

SMILES | Potency
O=C(CN1CCN(c2ccc(Cl)cc2)CC1)c1ccccc1 | inactive
CC1CCCCC1NC(=O)c1cc(=O)[nH]c2ccccc12 (centres undefined) | inactive
CCO[C@H]1OC(C(=O)O)=C[C@@H](C2CCCCC2)[C@@H]1CCCO | inactive
CN(C)c1nc(Nc2ccc(Cl)c(Cl)c2)nc(N(C)C)n1 | inactive
CCOCC(=O)Nc1cc(OC)c(Cl)cc1OC | inactive
COc1ccc(S(=O)(=O)NCC(c2ccc(C)cc2)N2CCN(C)CC2)cc1OC (centres undefined) | inactive
CC(=O)c1cccc(NC(=S)N2CCCC2)c1 | inactive
Cc1cc(C)c(C2C3=C(Nc4c2c(C)nn4-c2ccccn2)c2ccccc2C3=O)c(C)c1 (centres undefined) | 6.57 µM (active)
CCOC(=O)C1=C(CN2CCc3ccccc32)NC(=O)NC1c1cccc([N+](=O)[O-])c1 (centres undefined) | 8.28 µM (active)
CSc1ccccc1NC(=O)c1cc(C2CC2)on1 | 7.38 µM (active)
CC1(OC(=O)CCc2ccccc2)C(=O)C=C2C=C(c3ccc(C#N)cc3)N(CCc3ccccn3)C=C2C1=O (centres undefined) | 13.1 µM (active)
CCc1c(C)nc(SCC(=O)NC2CCCC2)[nH]c1=O | inactive
CSc1ccccc1OCc1cc(C(=O)N(C)CCc2c(C)n[nH]c2C)no1 | inactive
CC(=O)N1CCc2cc(S(=O)(=O)Nc3ccccc3N3CCN(C)CC3)ccc21 | inactive
COCCCN1C(=O)c2ccc(C(=O)OCC(=O)NCc3ccccc3OC)cc2C1=O | inactive
O=C(Nc1ccccc1N1CCCCC1)c1ccc2nccnc2c1 | inactive
CCCOC1CCCN(C(=O)c2cc(COc3cncc(Cl)c3)on2)C1 (centres undefined) | inactive
Cc1ccc(N(C(=O)CC2NC(=O)NC2=O)C2(C(=O)NC3CCCC3)CCCCC2)cc1 (centres undefined) | inactive
COCCN1C(=O)C(=O)/C(=C(/O)c2ccc(S(=O)(=O)N3CCOCC3)cc2)C1c1ccc(O)c(OC)c1 (centres undefined) | inactive
O=C(O)c1ccccc1NC(=O)c1ccccc1-c1ccccc1C(=O)O | inactive
N#Cc1ccc(C(=O)OCC(=O)NC(=O)NC2CCCCC2)cc1 | inactive
O=C(N/C(=C\c1ccc([N+](=O)[O-])cc1)C(=O)N1CCCCC1)c1ccco1 | inactive
CC(CCn1cccn1)NC(=O)CCc1nnc(CCc2ccccc2)o1 (centres undefined) | inactive
CC1CC(C)CN(S(=O)(=O)c2cccc3nonc23)C1 (centres undefined) | inactive
Cc1ccc(C)c(NS(=O)(=O)c2ccc(OCC(=O)NCc3cccnc3)cc2)c1 | inactive
Cc1ccc(C)c(OCCC(=O)OCC(=O)NC(=O)NCc2ccccc2)c1 | inactive
CCOC(=O)N1CCN(Cc2nc(Cc3cccc(C(F)(F)F)c3)no2)CC1 | 9.28 µM (active)
Cc1cccc(-n2cc(CN3CCN(C(=O)c4ncn[nH]4)CC3)c(-c3cccc(F)c3)n2)c1 | inactive
CC1(C)CC(=O)C=C(c2ccc(Cl)c(C(F)(F)F)c2)C1 | 5.86 µM (active)
